Screening results from PubChem.
Shown are actives, neighbours in structure and some others; about 3.2% of the full set was active somewhere.
Rtt109 HAT inh – inhibitors of Candida albicans Rtt109/Vps75 histone acetyltransferase; Q5AAJ8; purified Rtt109/Vps75, ThioGlo CoA-SH fluorescence, 4 h; hit rate 0.16% among 330,000; inhibition, % at 34.9 µM;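 active = inhibition of at least 50% in every replicate; inconclusive = best replicate reaches 50% inhibition but some replicates fall short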
Target sequence (Q5AAJ8 whole entry, looked up): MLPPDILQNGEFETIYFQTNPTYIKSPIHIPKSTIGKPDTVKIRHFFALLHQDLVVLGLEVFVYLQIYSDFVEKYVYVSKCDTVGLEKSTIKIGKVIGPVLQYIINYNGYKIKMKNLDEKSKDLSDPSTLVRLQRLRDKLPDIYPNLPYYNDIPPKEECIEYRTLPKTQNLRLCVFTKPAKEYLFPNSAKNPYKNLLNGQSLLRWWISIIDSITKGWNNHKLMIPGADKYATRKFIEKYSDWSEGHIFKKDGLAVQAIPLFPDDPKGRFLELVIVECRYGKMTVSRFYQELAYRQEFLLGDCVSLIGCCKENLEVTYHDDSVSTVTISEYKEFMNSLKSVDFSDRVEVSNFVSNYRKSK
dFosB activator – mouse delta FosB homodimer activation. purified delta FosB, TAMRA-CDK5 oligo fluorescence polarization; percent of positive-control signal above neutral wells. P13346. activation, % at 25 µM. hit rate 0.99% among 340,000;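 active = mean activation above about 17%, with every replicate also reaching it, limit read from the data, passing the limit was not always enough; inconclusive = only one of the two conditions met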
Target sequence (P13346 whole entry, looked up): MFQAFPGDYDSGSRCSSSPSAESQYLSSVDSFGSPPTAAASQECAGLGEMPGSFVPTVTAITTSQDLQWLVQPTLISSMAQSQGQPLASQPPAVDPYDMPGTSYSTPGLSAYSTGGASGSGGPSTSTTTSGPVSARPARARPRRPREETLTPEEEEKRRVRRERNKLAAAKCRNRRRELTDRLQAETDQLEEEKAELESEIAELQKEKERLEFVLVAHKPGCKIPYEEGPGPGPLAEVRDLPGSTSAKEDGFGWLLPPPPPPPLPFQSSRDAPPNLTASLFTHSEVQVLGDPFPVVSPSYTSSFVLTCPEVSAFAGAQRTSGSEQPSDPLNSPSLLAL
Dyrk1A ADPGlo – inhibitors of rat Dyrk1A kinase | Q63470 | hit rate 0.43% among 310,000 | ADP-Glo luminescence, NFATc1 peptide | inhibition, % at 12.5 µM | AID 504441; in the data active = inhibition above about 50%
CDK5 inh – inhibitors of human CDK5/p35 kinase | Q00535+Q15078 | Recombinant CDK5/p35, ADP-Glo luminescence, 60 min | inhibition, % at 10 µM | hit rate 0.01% among 330,000 | AID 488839;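 active = highest replicate inhibition of at least 50% and at least 75% of replicates reaching 50%; inconclusive = only one of the two criteria met; inactive = both criteria failed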
SMARCA2 act – increases SMARCA2 function in MMTV reporter cells; MG213 cells, MMTV-luciferase reporter, dexamethasone, overnight; activation, % at 9.1 µM; hit rate 1% among 370,000; AID 652017; in the data active = activation above about 7.8%
esBAF inh – inhibitors of esBAF chromatin remodeling in mouse ES cells; Bmi1-luciferase knock-in reporter, 24 h; 100% = twice the neutral-well signal; reporter increase, % at 12.5 µM; hit rate 2% among 350,000; in the data active = activation above about 40%; inconclusive = no clear call, values can overlap the other calls;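 also: a rise in the Bmi1 reporter signal indicates esBAF inhibition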
SMARCA2 conf – SMARCA2 activation, confirmation screen; shares compounds with SMARCA2 act; MG213 cells, MMTV-luciferase with dexamethasone, luminescence, overnight; MG213 cells expressing E1A, Rb sequestered; DMSO wells 0%, reference activator 100%; activation, % at 9.1 µM; hit rate 30% among 3,500;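 active = activation above its plate's cutoff, the mean activation of tested wells plus 3 SD, cut at about 7.9% in these data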
GAL4-VP16 Luc – counter-screen for SMARCA2 activators: GAL4-VP16 luciferase reporter activation; shares compounds with SMARCA2 act; HEK293 GAL4-VP16 pG5luc reporter, luciferase luminescence; scaled: DMSO wells 0%, SAHA wells 100%; activation, % at 9.1 µM; hit rate 41% among 3,500; AID 686939;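 active = activation above the solvent-only control well mean plus 3 SD, averaged across control plates, cut at about 5.2% in these data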
Hits are given with their value; n = inactive; u = inconclusive; x = no result given.

SMILES | Rtt109 HAT inh | dFosB activator | Dyrk1A ADPGlo | CDK5 inh | SMARCA2 act | esBAF inh | SMARCA2 conf | GAL4-VP16 Luc
CCc1ccccc1NC(=O)C1CCCN1S(=O)(=O)c1ccc2c(c1)n(C)c(=O)c(=O)n2C (configuration not stated) | n | n | n | n | 8.0 | n | n | n
COc1ccc(CC(=O)Nc2cccc3c2CCCC3)cc1 | n | n | n | n | n | n | x | x
COc1ccc(-c2cc(C(F)(F)F)nc(-n3cc(Cl)cn3)n2)cc1 | n | n | n | n | 8.5 | x | n | n
Nc1nc2n[nH]nc2c(=O)[nH]1 | n | n | n | n | 13.7 | 103.3 | 22.4 | n
Cn1c(NCc2ccccc2Cl)nc2ccccc21 | n | n | n | n | n | u | x | x
COc1ccc(CCNC(=O)CCn2c(=O)c3cccn3c3cccnc32)cc1OC | n | n | n | n | 12 | n | 7.9 | n
CC(C)CC#Cc1ccc2c(c1)O[C@@H](CN(C)C(=O)c1cccc(F)c1)[C@H](C)CN([C@@H](C)CO)S2(=O)=O | x | x | x | x | x | n | x | x
c1ccc(-c2ccc3c(n2)CCCN3Cc2ccccn2)cc1 | x | x | x | x | 8.9 | x | n | 8.7
CCC(=O)Nc1cc(Cl)ccc1C(=O)O | n | n | n | n | 9.4 | n | n | n
COc1ccc(S(=O)(=O)N[C@H]2CC[C@@H](CC(=O)NCCc3ccccc3)O[C@@H]2CO)cc1 | x | x | x | x | x | n | x | x
O=C(NCc1ccccc1)C(=O)Nc1cccc(C(=O)O)c1 | n | n | n | n | 13 | n | 10 | 11
O=C(Nc1cccc(Cl)c1)Nc1cccc(C(=O)O)c1 | n | n | n | n | 14 | x | 7.9 | n
COc1cc(/C=C(\C#N)c2nc3ccccc3[nH]2)cc(OC)c1O | n | n | n | n | 8.2 | x | n | 5.7
C[C@@H]1CN([C@@H](C)CO)S(=O)(=O)c2ccc(C3=CCCCC3)cc2O[C@H]1CN(C)S(=O)(=O)c1cn(C)cn1 | x | x | x | x | x | n | x | x
COc1ccc(C2=Nc3ccccc3N(C(=O)c3ccncc3)C2C(=O)NC(C)(C)C)cc1 (configuration not stated) | x | x | x | x | 16 | x | n | n
CCN(C(=O)COC(=O)c1c(C)c(-c2ccccc2)nc2ccccc12)C1CCS(=O)(=O)C1 (configuration not stated) | n | n | n | n | n | n | x | x
COc1ccc(S(=O)(=O)N[C@@H]2CC[C@H](CC(=O)O)O[C@H]2CO)cc1 | x | x | x | x | x | n | x | x
CCOC(=O)CSc1nc(C)c(C(C)=O)cc1C#N | n | n | n | n | 8.2 | n | n | n
COc1ccc(OC)c(C2CC(=O)N3CN(c4cccc(Cl)c4)CSC3=C2C#N)c1 (configuration not stated) | n | n | n | n | n | n | x | x
CN(C)C(=O)c1ccc(-c2cccc(-c3nc(C(=O)NC4CCCC4)cc4c3[C@H](CCO)N([S@@](=O)C(C)(C)C)C4)c2)cc1 | x | x | x | x | x | n | x | x
COc1cc(C2c3[nH]c4ccccc4c3C[C@H]3C(=O)N(C4CC4)CC(=O)N23)ccc1OC(C)C (some centres not stated) | n | n | n | n | n | n | x | x
C[C@@H]1CN([C@H](C)CO)C(=O)c2cc(C#CCN(C)C)cnc2O[C@H]1CN(C)C | x | x | x | x | x | n | x | x
COc1ccc(N=c2cc(-c3ccc(OC)cc3)oc3ccccc23)cc1 | n | n | n | n | n | x | x | x
CCOC(=O)c1cccc(NC(=O)Nc2ccc(OCC)cc2)c1 | n | n | n | n | n | x | x | x
O=C(N/N=C/c1ccncc1)c1cccs1 | n | n | n | n | x | n | x | x
SMILES | Rtt109 HAT inh | dFosB activator | Dyrk1A ADPGlo | CDK5 inh | SMARCA2 act | esBAF inh | SMARCA2 conf | GAL4-VP16 Luc
O=C(Nc1ccccn1)c1ccc2c(c1)OCCO2 | n | n | n | n | 11 | n | n | 6.0
O=C(COC(=O)c1ccccc1NCCO)Nc1ccc(S(=O)(=O)NC2=NCCCCC2)cc1 | n | n | n | n | 11 | n | n | n
O=C(CC1C[C@H](C(=O)N2CCOCC2)[C@@]2(CCC3CCCC3)c3[nH]c4ccccc4c3CCN2C1=O)NCCc1ccccn1 (some centres not stated) | n | n | n | n | n | n | x | x
FC(F)(F)c1cccc(-c2nc(-c3ccncc3)no2)c1 | n | n | n | n | 9.2 | n | n | n
O=C1CC(c2cc(-c3ccccc3)no2)C1 | n | n | n | n | 9.7 | n | n | 7.5
CC(C)(C)c1ccc(-c2nnc(N)s2)cc1 | n | n | n | n | n | n | x | x
CCOC(=O)C1=NN(c2ccc(F)cc2)C2=NC(C)=C(C(=O)OC)C(c3cccs3)N12 (configuration not stated) | n | n | n | n | 8.8 | n | n | n
CO[C@H]1CN(C)C(=O)c2cc(NC(=O)C3CCC3)ccc2OC[C@@H](C)N(Cc2ccccn2)C[C@@H]1C | x | x | x | x | x | n | x | x
CCC(C(=O)Nc1ccc2c(c1)OCCO2)n1nnc2ccccc2c1=O (configuration not stated) | n | n | x | x | 8.7 | 59.4 | n | 6.1
CCCn1cnc2c(SCc3ccccc3)nc(N)nc21 | n | n | n | n | n | x | x | x
CNC[C@@H]1Oc2ccc(NS(=O)(=O)c3ccc(OC)cc3)cc2CC(=O)N([C@H](C)CO)C[C@H]1C | x | x | x | x | x | n | x | x
C[C@@H]1CN([C@@H](C)CO)C(=O)Cc2cc(NC(=O)CCN3CCOCC3)ccc2O[C@@H]1CN(C)C(=O)NC1CCCCC1 | x | x | x | x | x | n | x | x
N#Cc1nc(-c2ccc(OCc3ccccc3)cc2)oc1NCc1ccco1 | n | n | n | n | n | n | x | x
CCN(CC)c1ccc(NC(=O)c2ccc3c(c2)OCO3)cc1 | n | n | n | n | 10 | u | n | 11
COc1ccc(-c2nc3c(C(=O)NCCN(C)C)cccc3c3ccccc23)cc1 | n | n | n | n | 12 | x | 26 | n
COc1ccccc1CN1CC(C(=O)NCc2ccc(C)c(F)c2)CCC1=O (configuration not stated) | n | n | n | n | n | n | x | x
CNC[C@H]1Oc2cc(-c3cncnc3)ccc2S(=O)(=O)N([C@@H](C)CO)C[C@H]1C | x | x | x | x | x | n | x | x
CN1[C@@H]2c3ccc(-c4ccc(F)cc4)c(=O)n3C[C@H]1[C@H](CO)[C@H]2C(=O)NC1CCCCC1 | x | x | x | x | x | n | x | x
Cc1ccc2nc(-c3cccc(Cl)c3)c(Cc3ccsc3)n2c1 | x | x | x | x | n | x | x | x
F[B-](F)(F)COCc1ccccc1C#Cc1ccccc1 | x | x | x | x | 18 | x | 17 | n
N=c1c2c(-c3ccccc3)c(-c3ccccc3)n(Cc3ccccc3)c2ncn1CCO | n | n | n | n | 8.7 | n | n | n
COc1cc(C2Oc3ccccc3C=C2[N+](=O)[O-])cc(OC)c1OC (configuration not stated) | x | x | x | x | 21 | x | n | n
